Pf growth 48h: Primary qHTS for delayed death inhibitors of the malarial parasite plastid, 48 hour incubation | P. falciparum luciferase growth in erythrocytes, 48 h | Potency, µM (series often up to 28.7 µM), actives largely listed as inhibitors | 310,000 tested, 5.9% active; active = well fitted inhibition curve with a large enough effect; inconclusive = small, poorly fitted or top-dose-only effect, or another doubt; inactive = no such curve, though single readings can be large or run the other way
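Erythrocytes infected with P. falciparum carrying an integrated firefly luciferase reporter (2% hematocrit, 0.1% parasitemia final) were exposed to compounds in RPMI 1640 with 0.5% Albumax at 37 C, 5% CO2. Growth inhibition was scored as reduced luminescence.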
Cycloheximide cs: Cycloheximide Counterscreen for Small Molecule Inhibitors of Shiga Toxin. cell reporter, cycloheximide protein synthesis inhibition counterscreen. max response, %. 300,000 tested, 12% active. AID 2314, 2010; in the data active = max response mostly above about 13%, no sharp cut-off; inactive = mostly below about 14%; note: read at 38.3 µM for the half of the compounds with a filed dose
Pf growth 96h: Primary qHTS for delayed death inhibitors of the malarial parasite plastid, 96 hour incubation | P. falciparum luciferase reporter growth, 96 h | Potency, µM (titrated, usually from 28.7 µM), most hits filed as inhibitors | 320,000 tested, 6.9% active | AID 504834, 2011; active = well fitted inhibition curve with a large enough effect; inconclusive = small, poorly fitted or top-dose-only effect, or another doubt; inactive = no such curve, though single readings can be large or run the other way
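P. falciparum expressing integrated firefly luciferase, in erythrocytes at 2% hematocrit, 0.05% parasitemia, incubated with compounds 96 h at 37 C, 5% CO2. Growth inhibition read as loss of luminescence; two-generation exposure targets delayed-death apicoplast inhibitors.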
NS1 function inh: qHTS Assay for Inhibitors of Influenza NS1 Protein Function. Potency, µM (top dose mostly 46.1 µM). 270,000 tested, 0.4% active. AID 2326, 2010; note: actives are rising curves; nearly all actives have a fitted effect of over 50% in size
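Growth recovery, yeast-based: influenza A NS1 expressed in S. cerevisiae causes slow growth, and suppressors are detected by OD600. The parent strain without NS1 is used as positive control.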
SARS PLpro yeast: qHTS of Yeast-based Assay for SARS-CoV PLP | Potency, µM (top dose mostly 32.9 µM), hits mostly activators | 330,000 tested, 0.19% active | S. cerevisiae expressing SARS-CoV PLpro, growth rescue | AID 485353, 2010; note: nearly all actives have a fitted effect of over 55% in size
Shiga toxin inh: A qHTS for Small Molecule Inhibitors of Shiga Toxin. Vero cells, Shiga toxin protein synthesis inhibition reporter. inhibition, % at 38.7 µM. 290,000 tested, 9.2% active; in the data active = inhibition mostly above about 28%, no sharp cut-off; inactive = mostly below about 43%
Of the large screens only hits and unclear results are named; the others gave an inactive call. This is a sample that favours compounds with a hit; in the whole collection about 21% have one here. Unless noted, calls come from the whole dose curve.

c1ccc(Cn2c(SCc3nc4ccccc4s3)nnc2-c2ccco2)cc1	none (no result: Pf growth 96h)
Cc1ccc(S(=O)ON2CCC(C(=O)O)(c3ccccc3)CC2)cc1 (stereo not given)	none (no result: Pf growth 48h, Cycloheximide cs, Pf growth 96h, SARS PLpro yeast, Shiga toxin inh)
O=C(CNC(=O)c1ccccc1F)NCCc1ccc(Cl)cc1	none
Cc1ccc(S(=O)(=O)Nc2ccc3c(c2)OCCO3)cc1C	Cycloheximide cs 63, Shiga toxin inh 92
COc1ccc2cc(/C(C)=N/NC(=O)C3CC3)ccc2c1	Cycloheximide cs 26, Shiga toxin inh 48 (no result: NS1 function inh)
c1ccc2c(c1)OCCOCCOCCOCCOCCOc1ccccc1OCCOCCOCCO2	Pf growth 48h inconclusive, Pf growth 96h 7.38µM
CC(=O)/C(C=Nc1noc(C)c1Br)=C(\C)O	none
CC(C)Oc1cccc(C(=O)C2CCCN(C(=O)CCn3cnnn3)C2)c1 (stereo not given)	none
CCNC(=O)COC(=O)c1cccc(Br)c1	none
C#CCOCCOCCOCCNc1nc(N2CCN(C(=O)CCCCCCCCCCNC(=O)[C@@H](CCC(=O)O)n3cc(CCCCCN)nn3)CC2)nc(N2CCN(C(=O)CCCCCCCCCCNC(=O)[C@H]([C@@H](C)CC)n3cc(CCCCCN)nn3)CC2)n1	Pf growth 48h 2.1µM, Pf growth 96h 1.5µM (no result: Cycloheximide cs, NS1 function inh, Shiga toxin inh)
Clc1cccc(Cl)c1CSc1cc2c(nn1)-c1ccccc1CC2	none
Cc1nc2cc(-c3ccccc3)nn2c(C)c1CCC(=O)NCc1ccco1	Cycloheximide cs 39, Pf growth 96h inconclusive, Shiga toxin inh 68 (no result: Pf growth 48h)
CC(=O)Nc1ccc(NC(=O)c2cc([N+](=O)[O-])cc([N+](=O)[O-])c2)cc1	none
CN(C)/C=C/C(=O)c1ccc(F)cc1F	none
O=C(Nc1ccccc1Cl)C1CCN(S(=O)(=O)c2cccc3nonc23)CC1	Pf growth 96h inconclusive
CN1CCN(C(=O)c2ccc3c(c2)N(Cc2cccc(Cl)c2)C(=O)c2ccccc2S3=O)CC1 (stereo not given)	none (no result: Pf growth 48h, Cycloheximide cs, Pf growth 96h, SARS PLpro yeast, Shiga toxin inh)
COC(=O)C(Cc1c[nH]c2ccccc12)NC(=O)COc1ccc(Cl)cc1Cl (stereo not given)	Cycloheximide cs 28.7 (no result: Pf growth 48h, Pf growth 96h, NS1 function inh, SARS PLpro yeast)
COc1ccc(-c2csc3ncnc(N4CCN(c5ccc(OC)cc5)CC4)c23)cc1	Pf growth 48h inconclusive, Pf growth 96h 13.1µM
COCCCNC(=O)c1c(NC(=O)c2cccs2)sc2c1CCCC2	Pf growth 96h inconclusive
CCn1ncc(Br)c1C(=O)Nc1ccccc1C(F)(F)F	Pf growth 96h inconclusive
COc1cc(OC)cc(C(=O)Nc2ccc3c(c2)OCCO3)c1	Cycloheximide cs 26, Pf growth 96h inconclusive (no result: Shiga toxin inh)
Cc1ccc(NC(=O)Cn2ccc([N+](=O)[O-])n2)cc1C	Pf growth 96h inconclusive
O=C(/C=C/c1ccccc1Cl)Nc1ccc2c(c1)C(=O)NC2=O	Shiga toxin inh 58 (no result: NS1 function inh)
Cc1nc(N2CCN(c3ccccn3)CC2)c2c(C)c(C(=O)Nc3c(C)cc(Br)cc3C)sc2n1	Pf growth 48h 1.9µM
O=C(NNC(=O)c1csc(N2CCOCC2)n1)c1cccnc1	none (no result: Cycloheximide cs, NS1 function inh, Shiga toxin inh)
CCOC(=O)c1c(C)c(C(=O)N2CCN(c3ccc(F)cc3)CC2)c(C)n1C	none (no result: NS1 function inh)
CC(=O)C1=C(C)NC(SCC(=O)c2ccc(C)cc2)=C(C#N)C1c1ccco1 (stereo not given)	Pf growth 48h 9.28µM, Pf growth 96h 6.57µM
Cc1ccccc1OCC(=O)N(Cc1nc(-c2ccccc2)no1)C(C)C	Pf growth 48h inconclusive
COc1ccc(OC)c(C2=Nn3c(nnc3-c3cccc(OC)c3OC)SC2)c1	none (no result: Pf growth 48h, Pf growth 96h, NS1 function inh, SARS PLpro yeast)
Cc1[nH]c2ccccc2c1C(=O)NS(=O)(=O)Nc1ccc(Cl)cc1	Pf growth 96h inconclusive (no result: NS1 function inh)
O/N=C(\CN1CCCCC1)c1ccccc1	none (no result: Pf growth 48h)
COc1c(-c2ccc(O)cc2)oc2cc(O)cc(O)c2c1=O	Pf growth 48h inconclusive
COc1ccc(-c2csc(N)n2)cc1F	Cycloheximide cs 39.1, Shiga toxin inh 64.3 (no result: NS1 function inh)
Cc1cc(-c2ccccc2)nc2[nH]n(-c3ccccc3)c(=O)c12	none (no result: Pf growth 96h)
N#C/C(=C/c1cn(-c2ccccc2)nc1-c1cccc(S(=O)(=O)N2CCCC2)c1)C(=O)NCc1ccco1	Pf growth 48h 10µM, Pf growth 96h 10µM, Shiga toxin inh 34
CCOc1ccc(CCNC(=O)COC(=O)CNS(=O)(=O)c2ccc(NC(C)=O)cc2)cc1OCC	Pf growth 48h inconclusive, Pf growth 96h 8.28µM (no result: Cycloheximide cs, NS1 function inh, Shiga toxin inh)
C/C(CC(=O)Nc1ccc(N(C)C)cc1)=N\NC(=O)c1ccc([N+](=O)[O-])cc1Cl	none
CCC(=O)Nc1ccc(N2CCC(C)CC2)cc1	Cycloheximide cs 33.0, Pf growth 96h 10.4µM, Shiga toxin inh 15.4
COCC(=O)N(C)C[C@H]1N[C@@](C)(C(=O)OC)[C@H]2C(=O)N(Cc3ccccc3)C(=O)[C@@H]12	none (no result: Pf growth 48h, Cycloheximide cs, Pf growth 96h, NS1 function inh, Shiga toxin inh)
O=[N+]([O-])c1ccccc1CSc1nnc2ccccn12	Cycloheximide cs 40, Shiga toxin inh 53 (no result: NS1 function inh)
CCC(=O)N1CCc2cc(Br)cc(S(=O)(=O)CC(=O)OC)c21	Pf growth 48h inconclusive, Pf growth 96h 15µM
CC1CCCCN1CCNC(=O)c1ccc2c(c1)N(Cc1cccc(Cl)c1)C(=O)c1ccccc1S2=O (stereo not given)	Pf growth 48h 2.9µM
CCn1c(SCC(=O)Nc2ccc3c(c2)oc2ccccc23)nnc1-c1ccc(N)cc1	Cycloheximide cs 35, Pf growth 96h inconclusive (no result: Pf growth 48h)
CCCN1CCc2cccc3c2C1Cc1ccc(O)c(O)c1-3 (stereo not given)	none (no result: Pf growth 48h, Cycloheximide cs, Pf growth 96h, SARS PLpro yeast, Shiga toxin inh)
COc1ccc2c3c(cccc13)C(=O)N(O)C2=O	Pf growth 48h 13µM
COc1ccc(NC(=O)C2=CC(c3ccco3)=NS(=O)(=O)N2C)cc1	Cycloheximide cs 16.7
CCCn1c(SCc2nc(N)nc(N3CCCCC3)n2)nc2c1c(=O)n(C)c(=O)n2C	none (no result: NS1 function inh)
COC(=O)[C@@]12CCCCN1[C@H](c1ccc(-c3ccc(F)cc3)c(OC)c1)[C@@H]1C(=O)N(C)C(=O)[C@@H]12	Pf growth 48h 13.1µM, Pf growth 96h 11.7µM (no result: Cycloheximide cs, NS1 function inh, Shiga toxin inh)
CN1N=C2c3ccccc3CCC2C1c1ccc(Cl)cc1 (stereo not given)	Pf growth 48h inconclusive, Cycloheximide cs 35.0, Pf growth 96h 1.47µM, Shiga toxin inh 71.9
Fc1ccc(-c2nc3ccncc3[nH]2)cc1	Cycloheximide cs 23.4, Pf growth 96h inconclusive (no result: Pf growth 48h)
COc1ccc(C2=NN(c3ccc(C=O)cc3)C(c3ccccc3)C2)cc1 (stereo not given)	Pf growth 48h inconclusive, Pf growth 96h inconclusive, NS1 function inh inconclusive
CC(C)[C@@H]1NC(=O)c2cc([N+](=O)[O-])cc(I)c2NCCCC[C@@H](C(=O)NC(CC(=O)O)C(N)=O)NC(=O)[C@H](CO)NC1=O (stereo not given in full)	none
Cc1cccc(C)c1NC(=O)CN(C)CC(=O)c1c(N)n(Cc2ccccc2)c(=O)n(C)c1=O	Pf growth 48h 12µM (no result: Cycloheximide cs, NS1 function inh, Shiga toxin inh)
Cc1cc(C(=O)Nc2ccc3c(c2)OCCO3)co1	Cycloheximide cs 57, Shiga toxin inh 76

From PubChem
